Measured values reported in PubChem BioAssay.

Assay: E. coli DRC41 culture turbidity changes, primary screen, E. coli filamentation inducer project, strain DRC41, OD650, 48 h (AID 1152);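 note: E. coli MC1000 strain DRC41 lacking acrAB efflux pump and sulA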
Settings: E. coli DRC41 (acrAB sulA), higher = more signal, called active from +8 up or from −8 down

z-score, inactive:
CCCCC(CC)C(O)C1C=CC2C(=O)N(c3ccccc3)C(=O)C2N1Nc1ccc([N+](=O)[O-])cc1 (centres undefined) -0.999
C=C(COC)/C(=C/C[C@@H](OC(=O)c1ccncc1)c1ccc(CO)o1)c1cnc2ccccc2c1 0.149
COCCCNC(=O)[C@@H]1c2ccccc2C(=O)N(Cc2ccccc2C(F)(F)F)[C@H]1c1ccc(CO)cc1 0.938
CCCN1C(=O)[C@]2(Cc3ccccc3)N=C(c3ccc(OCCCO)cc3)O[C@@H]2c2ccccc21 0.655
CO[C@H]1O[C@H](CO)[C@@H](OC(=O)Nc2ccccc2-c2ccccc2)[C@H](OC(=O)Nc2ccc3c(c2)OCO3)[C@@H]1OC(=O)Nc1ccc2c(c1)OCO2 -0.609
COCCOC(=O)N1C(=O)[C@@]2(c3cc(C#CC4(O)CCCCCC4)ccc31)[C@H](C(N)=O)[C@H]1C(=O)O[C@H](c3ccccc3)[C@H](c3ccccc3)N1[C@@H]2c1ccc(O)cc1 -0.342
CC(CO)N1C(=O)[C@@H]2C3C(=O)OCCC/C=C\[C@H]3OC23C=CCN(Cn2nnc4ccccc42)C(=O)[C@@H]13 (some centres undefined) 0.822
C[C@]1(C(=O)NC2CC2)c2ccccc2C(=O)N(Cc2ccc(OC(F)(F)F)cc2)[C@H]1c1ccc(CO)cc1 0.323
COc1ccc([Si](C)(C)[C@H]2[C@H](CCn3cc([C@H](O)c4ccccc4)nn3)O[C@@]3(C(=O)N(Cc4cccc(N5C(=O)c6cccc7cccc5c67)c4)c4ccccc43)[C@@H]2C)cc1 -0.749
